# Measurements as given in PubChem BioAssay (EPA / NIEHS).
# Where “and” joins values, the source holds several entries; their conditions need not be identical. Identical values can stand only once. Results filed as inconclusive are left out. The source holds several records for some structures; these can differ, active in one and inactive in another. Calls of active or inactive are those of the source. How the source made its calls: active means hit-call score of the fitted dose curve at least 0.9, where 1 is the maximum; inconclusive means response in the unintended direction; inactive means score below 0.9.
# Tests used:
# [1] = ACEA_ER_AUC_viability: ACEA Biosciences xCELLigence Real-Time Cell Analysis on Estrogen Receptor Agonism for Viability (AID 2283782);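 further: hit means loss of impedance signal meaning reduced cell growth or viability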
# In short: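 Read-out: real-time electrical impedance (RT-CES) area under curve, loss of signal taken as reduced viability, normalized to DMSO baseline. T-47D cells, charcoal-stripped serum medium, compounds up to 100 uM final, continuous exposure, 80 h.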
# [2] = STM_H9_NormalizedViability: Cytotoxicity Assessment at 120 hours in the Stemina devTOX quickPredict H9 human embryonic stem cell (hESC)-based Assay (AID 2283784)
# In short: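 Here, H9 cells received test compound with daily medium renewal. Each plate included methotrexate references (1uM, 5 nM), 0.1% DMSO and media blanks; CellTiter-Fluor RFU was normalized to DMSO.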
# AR (gene 367) [3] = biological target: AR (gene 367) (UniProt P10275); test: ACEA_AR_antagonist_80hr: ACEA Biosciences xCELLigence Real-Time Cell Analysis on Androgen Receptor Antagonism for Proliferation (AID 2283787);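 further: 22Rv1 human prostate cancer cells with growth followed by electrical impedance; hits lower the impedance growth signal relative to DMSO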
# In short: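 Measures real-time proliferation of 22Rv1 prostate cancer cells by electrode impedance at 80 hours after dosing. Test articles ran at eight concentrations (1:4 steps, top 100 uM final) in biological duplicate.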
# AR (gene 367) [4] = biological target: AR (gene 367) (UniProt P10275); test: ACEA_AR_agonist_80hr: ACEA Biosciences xCELLigence Real-Time Cell Analysis on Androgen Receptor Agonism for Proliferation (AID 2283783);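 further: hits increase impedance growth signal above DMSO baseline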
# In short: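 Impedance (RT-CES) growth signal at 80 h post-dose; 22Rv1 cells, 8-pt 1:4 series, top 100 uM final, DMSO ≤0.5%; duplicate plates; gain-of-signal fit relative to DMSO baseline.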
# [5] = ATG_M_06_XSP1: Attagene TRANS-FACTORIAL Multi-Species (XSP1) HepG2 Assay for M06 Transcription Factor (Internal Marker) (AID 2283790)
# In short: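 This background-control readout tracks M06 reporter mRNA, measured by RT-PCR and capillary electrophoresis. HepG2 cells transiently carrying the GAL4-UAS reporter panel were dosed for 24 h with 3 nM 6-alpha-fluorotestosterone added for partial AR stimulation; increases were scored relative to DMSO.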
# [6] = ATG_M_61_XSP1: Attagene TRANS-FACTORIAL Multi-Species (XSP1) HepG2 Assay for M61 Transcription Factor (Internal Marker) (AID 2283797)
# Protocol: ATG_XSP1_multi-species_TRANS is a cell-based, multiplexed assay created by modifying the existing Attagene TRANS-FACTORIAL system to include a panel of nuclear receptors from some or all the following species: human (Homo sapiens), mouse (Mus musculus), frog (Xenopus laevis), zebrafish (Danio rerio), chicken (Gallus gallus), and turtle (Chrysemys picta). The ECOTOX-FACTORIAL format uses HepG2, a human liver cell line, with measurements taken at 24 hours after chemical dosing in a 24-well plate. Xsp1 included 3 nM 6-alpha-fluorotestosterone to partially stimulate the androgen receptor.ATG_M_61_XSP1 is one of 29 assay components measured or calculated from the ATG_XSP1_multi-species_TRANS assay. It is designed to make measurements of mRNA induction, a form of inducible reporter, as detected with fluorescence intensity signals by Reverse transcription polymerase chain reaction (RT-PCR) and Capillary electrophoresis technology.This assay endpoint, ATG_M_61_XSP1, was analyzed in the positive analysis fitting direction relative to DMSO as the negative control and baseline of activity. Using a type of inducible reporter, measures of mRNA for gain-of-signal activity can be used to understand the background control at the transcription factor-level as they relate to the gene. Furthermore, this assay endpoint can be referred to as a secondary readout, because this assay has produced multiple assay endpoints where this one serves a background control function. To generalize the intended target to other relatable targets, this assay endpoint is annotated to the background measurement intended target family, where the subfamily is internal marker.
# Human liver HepG2 cells are transiently transfected with multiple reporter transcription units (MRTUs) in 6-well plates using FuGene 6 reagent (Roche; 3 ml FuGene/1 mg DNA). The MRTU constructs are regulated by a cis-regulating element (promoter). […] A major difference between the CIS and TRANS system is that in CIS activities of endogenous TFs are measured, whereas the TRANS assay evaluates changes in activities of exogenous, chimeric NR-Gal4 proteins. […] At the end of 24 hour incubation, total RNA was isolated using TriZol reagent (Invitrogen). The isolated RNA is then reverse-transcribed using oligo(dT) primer and Mo-MLV reverse transcriptase (Invitrogen) with DNAse I (Ambion) treatment for 30 min. […] The fragments were purified using Qiaquick PCR columns (Qiagen), analyzed on an ABI 3130xL genetic analyzer (Applied Biosystems) with peak positions identified by using a set of X-rhodamine (ROX)-labeled MapMarker1000 molecular weight standards (BioVentures). […]
# AR (gene 367), sequence (P10275 whole entry, looked up): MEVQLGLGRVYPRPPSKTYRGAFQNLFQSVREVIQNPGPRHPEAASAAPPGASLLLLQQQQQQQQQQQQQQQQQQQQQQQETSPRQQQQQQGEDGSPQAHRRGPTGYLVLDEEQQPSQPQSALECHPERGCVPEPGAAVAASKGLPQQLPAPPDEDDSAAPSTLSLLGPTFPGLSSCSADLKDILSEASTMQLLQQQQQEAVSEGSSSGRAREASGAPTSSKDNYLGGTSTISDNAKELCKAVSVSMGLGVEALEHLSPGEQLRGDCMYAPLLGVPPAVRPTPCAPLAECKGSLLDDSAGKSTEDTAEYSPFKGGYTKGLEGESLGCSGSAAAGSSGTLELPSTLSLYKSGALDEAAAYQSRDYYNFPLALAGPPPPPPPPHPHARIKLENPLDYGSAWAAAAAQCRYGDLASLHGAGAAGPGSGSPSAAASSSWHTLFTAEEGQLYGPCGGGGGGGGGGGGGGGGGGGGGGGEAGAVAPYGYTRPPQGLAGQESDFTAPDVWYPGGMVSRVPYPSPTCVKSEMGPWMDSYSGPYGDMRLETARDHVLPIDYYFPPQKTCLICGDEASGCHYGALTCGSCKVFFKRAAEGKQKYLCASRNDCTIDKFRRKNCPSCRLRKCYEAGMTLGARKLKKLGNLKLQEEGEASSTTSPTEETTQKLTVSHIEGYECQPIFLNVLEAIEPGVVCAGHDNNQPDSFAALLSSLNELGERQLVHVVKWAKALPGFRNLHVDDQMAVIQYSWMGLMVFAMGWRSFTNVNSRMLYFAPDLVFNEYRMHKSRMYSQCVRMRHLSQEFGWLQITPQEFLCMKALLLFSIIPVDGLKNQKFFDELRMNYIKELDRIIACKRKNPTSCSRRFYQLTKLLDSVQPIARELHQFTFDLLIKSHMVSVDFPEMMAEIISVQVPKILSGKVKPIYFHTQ
compound,measurement,setting,value
CC1=C2C[C@H]3[C@@H](CC=C4C[C@@H](O)CC[C@@]43C)[C@@H]2CC[C@]12O[C@@H]1C[C@H](C)CN[C@H]1[C@H]2C,outcome,[1],inactive
same,outcome,[2],inactive
same,AC50,AR (gene 367) [3],80.8 µM (active)
C=CC(=O)NCNC(=O)C=C,outcome,AR (gene 367) [4],inactive
same,AC50,[2],50 µM (active)
same,outcome,AR (gene 367) [3],inactive
c1cc2ccc3cccc4ccc(c1)c2c34,outcome,[1],inactive
same,AC50,AR (gene 367) [3],25.5 µM (active)
CC(C)(O)C(=O)Nc1ccc([N+](=O)[O-])c(C(F)(F)F)c1,outcome,AR (gene 367) [4],inactive
same,outcome,[5],inactive
same,outcome,[6],inactive
CCC(=O)O[C@H]1CC[C@H]2[C@@H]3CCC4=CC(=O)CC[C@]4(C)[C@H]3CC[C@]12C,AC50,[1],92.4 µM (active) and 88.5 µM (active)
same,AC50,AR (gene 367) [4],0.207 nM (active) and 0.285 nM (active) and 0.61 nM (active)
same,AC50,[2],28.6 µM (active)
C=CC(N)=O,outcome,[2],inactive
O=NN(c1ccccc1)c1ccccc1,outcome,[2],inactive
CCSC(=O)N(CC)C1CCCCC1,outcome,[1],inactive
same,outcome,[2],inactive
C1CC2OC2CC1C1CO1 (configuration not stated),AC50,[2],74.5 µM (active)
CO/C=C(/C(=O)OC)c1ccccc1COc1cccc(C(F)(F)F)n1,outcome,[2],inactive
CCOCCOC(C)=O,outcome,[2],inactive
ClC1=C(Cl)[C@]2(Cl)[C@@H]3[C@H]4C[C@H]([C@@H]5O[C@H]45)[C@@H]3[C@@]1(Cl)C2(Cl)Cl,outcome,[1],inactive
same,AC50,[2],88.1 µM (active)
Oc1c(Cl)c(Cl)c(Cl)c(Cl)c1Cl,AC50,[1],77.9 µM (active)
same,outcome,[1],inactive
CCOC(=O)C(O)(c1ccc(Cl)cc1)c1ccc(Cl)cc1,AC50,[1],81.3 µM (active)
same,outcome,AR (gene 367) [4],inactive
same,AC50,AR (gene 367) [3],19.2 µM (active)
Clc1ccc(C(Cl)(Cl)Cl)cc1,AC50,[2],83.6 µM (active)
c1ccc(-c2ccccc2)cc1,outcome,[1],inactive
same,outcome,AR (gene 367) [3],inactive
NS(=O)(=O)C(F)(F)C(F)(F)C(F)(F)C(F)(F)C(F)(F)C(F)(F)C(F)(F)C(F)(F)F,AC50,[1],77.8 µM (active) and 132 µM (active)
same,AC50,AR (gene 367) [3],66.1 µM (active)
CCCCCCCCCC[N+](C)(C)CCCCCCCCCC,AC50,[1],5.4 µM (active)
same,AC50,[2],2.5 µM (active)
Cc1ccccc1CO[C@@H]1C[C@@]2(C(C)C)CC[C@]1(C)O2,AC50,[1],74.9 µM (active)
same,outcome,AR (gene 367) [4],inactive
same,AC50,AR (gene 367) [3],76.6 µM (active)
O=C(N[C@H]1CN2CCC1CC2)c1cc2ccoc2cn1,outcome,AR (gene 367) [4],inactive
same,AC50,AR (gene 367) [3],33.1 µM (active)
COS(=O)(=O)OC,outcome,[2],inactive
CCC(C)c1cc([N+](=O)[O-])cc([N+](=O)[O-])c1O (configuration not stated),outcome,[2],inactive
CCCCCCCCOC(=O)c1ccccc1C(=O)OCCCCCCCC,outcome,AR (gene 367) [4],inactive
same,AC50,AR (gene 367) [3],50 µM (active)
O=C(O)C(F)(F)C(F)(F)C(F)(F)C(F)(F)C(F)(F)C(F)(F)C(F)(F)C(F)(F)F,AC50,[1],122 µM (active)
same,outcome,[1],inactive
CCCCCCOC(=O)c1ccccc1C(=O)OCCCCCC,outcome,[1],inactive
same,outcome,[2],inactive
Cc1cc(O)ccc1Cl,outcome,[2],inactive
CCNc1nc(NC(C)C)nc(SC)n1,outcome,AR (gene 367) [4],inactive
same,outcome,[2],inactive
same,outcome,AR (gene 367) [3],inactive
